The text below walks through data of ChEMBL document CHEMBL2218924, “A broad activity screen in support of a chemogenomic map for kinase signalling research and drug discovery” (Biochem J, 2013).

The target in experiment [1] is Vascular endothelial growth factor receptor 3 (Homo sapiens) (UniProt P35916). Conditions: at 10 µM.
In experiment [2] the target is Macrophage colony-stimulating factor 1 receptor (Homo sapiens) (UniProt P07333). To be noted: at 1 µM.
Experiment [3] shares this target. To be noted: at 10 µM.
In experiment [4] the target is Tyrosine-protein kinase Fyn (Homo sapiens) (UniProt P06241). Conditions: at 1 µM.
Chain of Tyrosine-protein kinase Fyn (Homo sapiens) (P06241 2-537 limits assumed): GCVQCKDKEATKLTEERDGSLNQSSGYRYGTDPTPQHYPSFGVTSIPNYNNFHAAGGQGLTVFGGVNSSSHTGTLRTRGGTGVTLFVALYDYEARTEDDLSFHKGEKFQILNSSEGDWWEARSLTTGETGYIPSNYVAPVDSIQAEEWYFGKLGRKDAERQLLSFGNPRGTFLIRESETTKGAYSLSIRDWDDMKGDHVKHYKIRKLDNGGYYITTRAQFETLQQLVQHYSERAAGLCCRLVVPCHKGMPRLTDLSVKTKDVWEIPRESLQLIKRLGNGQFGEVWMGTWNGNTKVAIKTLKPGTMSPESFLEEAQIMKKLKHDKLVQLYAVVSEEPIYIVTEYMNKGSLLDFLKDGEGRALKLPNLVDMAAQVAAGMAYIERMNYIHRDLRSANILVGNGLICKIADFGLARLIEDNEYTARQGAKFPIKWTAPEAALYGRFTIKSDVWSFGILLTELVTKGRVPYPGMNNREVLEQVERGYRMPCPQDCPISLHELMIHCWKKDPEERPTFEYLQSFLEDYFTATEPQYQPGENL
Experiment [5] shares this target. Conditions: at 10 µM.
Experiment [6] deals with T1, Mitogen-activated protein kinase kinase kinase kinase 2 (Homo sapiens) (UniProt Q12851).
T1 sequence (whole entry): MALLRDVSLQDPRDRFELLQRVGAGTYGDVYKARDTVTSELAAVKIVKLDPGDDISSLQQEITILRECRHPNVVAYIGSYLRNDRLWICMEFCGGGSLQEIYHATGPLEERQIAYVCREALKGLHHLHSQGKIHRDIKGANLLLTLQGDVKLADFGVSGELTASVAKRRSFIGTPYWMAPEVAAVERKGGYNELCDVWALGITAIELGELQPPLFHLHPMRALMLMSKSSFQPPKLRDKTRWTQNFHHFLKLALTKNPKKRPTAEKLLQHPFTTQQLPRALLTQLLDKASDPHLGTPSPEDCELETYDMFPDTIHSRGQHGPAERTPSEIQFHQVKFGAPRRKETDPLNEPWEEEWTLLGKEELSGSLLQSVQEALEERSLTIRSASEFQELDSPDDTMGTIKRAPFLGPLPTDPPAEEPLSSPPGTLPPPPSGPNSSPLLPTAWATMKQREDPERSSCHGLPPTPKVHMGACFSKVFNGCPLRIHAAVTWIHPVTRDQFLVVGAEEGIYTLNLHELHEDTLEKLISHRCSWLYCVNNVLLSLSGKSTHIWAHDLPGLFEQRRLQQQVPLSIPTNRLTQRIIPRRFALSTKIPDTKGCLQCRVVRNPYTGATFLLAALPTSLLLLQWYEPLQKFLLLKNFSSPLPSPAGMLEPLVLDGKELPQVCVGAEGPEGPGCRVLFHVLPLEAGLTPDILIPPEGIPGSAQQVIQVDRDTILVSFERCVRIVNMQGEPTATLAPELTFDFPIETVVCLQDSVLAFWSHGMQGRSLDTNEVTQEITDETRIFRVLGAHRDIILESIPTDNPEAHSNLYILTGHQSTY
Conditions: at 1 µM.

Experiment [7] deals with T1, Mitogen-activated protein kinase kinase kinase kinase 2 (Homo sapiens). Conditions: at 10 µM.
For experiment [8], the target named is G protein-coupled receptor kinase 5 (Homo sapiens) (UniProt P34947). Conditions: at 10 µM.
Chain of G protein-coupled receptor kinase 5 (Homo sapiens) (P34947 whole entry, looked up): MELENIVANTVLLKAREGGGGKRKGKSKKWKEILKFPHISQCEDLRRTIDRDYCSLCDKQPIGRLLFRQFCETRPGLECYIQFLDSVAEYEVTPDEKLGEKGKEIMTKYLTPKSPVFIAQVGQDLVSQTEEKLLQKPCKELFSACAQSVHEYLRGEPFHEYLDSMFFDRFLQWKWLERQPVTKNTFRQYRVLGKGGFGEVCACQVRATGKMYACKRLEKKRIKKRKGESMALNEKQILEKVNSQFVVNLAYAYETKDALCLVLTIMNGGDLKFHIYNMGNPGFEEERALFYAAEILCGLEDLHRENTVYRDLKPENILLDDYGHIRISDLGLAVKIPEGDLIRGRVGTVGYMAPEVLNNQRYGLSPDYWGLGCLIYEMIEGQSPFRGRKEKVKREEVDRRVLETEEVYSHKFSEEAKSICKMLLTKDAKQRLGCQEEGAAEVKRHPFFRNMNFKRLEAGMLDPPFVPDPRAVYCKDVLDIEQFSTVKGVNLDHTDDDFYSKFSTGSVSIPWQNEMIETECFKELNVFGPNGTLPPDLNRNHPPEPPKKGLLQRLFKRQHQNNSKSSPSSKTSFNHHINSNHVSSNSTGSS
The target of experiment [9] is G protein-coupled receptor kinase 6 (Homo sapiens) (UniProt P43250). Conditions: at 10 µM.
Experiment [10] concerns the target T2, Rhodopsin kinase GRK7 (Homo sapiens) (UniProt Q8WTQ7).
T2 sequence (whole entry): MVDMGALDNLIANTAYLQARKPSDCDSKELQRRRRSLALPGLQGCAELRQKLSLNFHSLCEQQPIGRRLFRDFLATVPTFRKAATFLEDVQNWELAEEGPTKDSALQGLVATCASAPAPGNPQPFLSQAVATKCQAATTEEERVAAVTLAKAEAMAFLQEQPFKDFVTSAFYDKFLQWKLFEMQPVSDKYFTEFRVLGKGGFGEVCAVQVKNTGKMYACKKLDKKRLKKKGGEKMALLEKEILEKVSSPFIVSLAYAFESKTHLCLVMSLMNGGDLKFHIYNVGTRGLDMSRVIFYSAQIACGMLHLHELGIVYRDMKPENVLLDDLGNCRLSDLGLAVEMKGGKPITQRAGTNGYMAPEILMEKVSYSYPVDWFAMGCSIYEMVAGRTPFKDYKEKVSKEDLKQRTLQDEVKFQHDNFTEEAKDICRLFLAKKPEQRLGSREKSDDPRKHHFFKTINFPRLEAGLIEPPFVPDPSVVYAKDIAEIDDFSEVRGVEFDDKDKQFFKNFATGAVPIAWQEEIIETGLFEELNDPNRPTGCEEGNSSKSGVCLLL
To be noted: at 1 µM.

Experiment [11] concerns the target T2, Rhodopsin kinase GRK7 (Homo sapiens). Conditions: at 10 µM.
Experiment [12] has as its target Glycogen synthase kinase-3 alpha (Homo sapiens) (UniProt P49840). Conditions: at 1 µM.
Experiment [13] has the same target. To be noted: at 10 µM.
Experiment [14] has as its target Glycogen synthase kinase-3 beta (Homo sapiens) (UniProt P49841). Conditions: at 1 µM.
Experiment [15] shares this target. Conditions: at 10 µM.
The target in experiment [16] is Homeodomain-interacting protein kinase 1 (Homo sapiens) (UniProt Q86Z02). To be noted: at 1 µM.
Experiment [17] has the same target. To be noted: at 10 µM.
For experiment [18], the target named is Homeodomain-interacting protein kinase 2 (Homo sapiens) (UniProt Q9H2X6). To be noted: at 1 µM.
Chain of Homeodomain-interacting protein kinase 2 (Homo sapiens) (Q9H2X6 whole entry, looked up): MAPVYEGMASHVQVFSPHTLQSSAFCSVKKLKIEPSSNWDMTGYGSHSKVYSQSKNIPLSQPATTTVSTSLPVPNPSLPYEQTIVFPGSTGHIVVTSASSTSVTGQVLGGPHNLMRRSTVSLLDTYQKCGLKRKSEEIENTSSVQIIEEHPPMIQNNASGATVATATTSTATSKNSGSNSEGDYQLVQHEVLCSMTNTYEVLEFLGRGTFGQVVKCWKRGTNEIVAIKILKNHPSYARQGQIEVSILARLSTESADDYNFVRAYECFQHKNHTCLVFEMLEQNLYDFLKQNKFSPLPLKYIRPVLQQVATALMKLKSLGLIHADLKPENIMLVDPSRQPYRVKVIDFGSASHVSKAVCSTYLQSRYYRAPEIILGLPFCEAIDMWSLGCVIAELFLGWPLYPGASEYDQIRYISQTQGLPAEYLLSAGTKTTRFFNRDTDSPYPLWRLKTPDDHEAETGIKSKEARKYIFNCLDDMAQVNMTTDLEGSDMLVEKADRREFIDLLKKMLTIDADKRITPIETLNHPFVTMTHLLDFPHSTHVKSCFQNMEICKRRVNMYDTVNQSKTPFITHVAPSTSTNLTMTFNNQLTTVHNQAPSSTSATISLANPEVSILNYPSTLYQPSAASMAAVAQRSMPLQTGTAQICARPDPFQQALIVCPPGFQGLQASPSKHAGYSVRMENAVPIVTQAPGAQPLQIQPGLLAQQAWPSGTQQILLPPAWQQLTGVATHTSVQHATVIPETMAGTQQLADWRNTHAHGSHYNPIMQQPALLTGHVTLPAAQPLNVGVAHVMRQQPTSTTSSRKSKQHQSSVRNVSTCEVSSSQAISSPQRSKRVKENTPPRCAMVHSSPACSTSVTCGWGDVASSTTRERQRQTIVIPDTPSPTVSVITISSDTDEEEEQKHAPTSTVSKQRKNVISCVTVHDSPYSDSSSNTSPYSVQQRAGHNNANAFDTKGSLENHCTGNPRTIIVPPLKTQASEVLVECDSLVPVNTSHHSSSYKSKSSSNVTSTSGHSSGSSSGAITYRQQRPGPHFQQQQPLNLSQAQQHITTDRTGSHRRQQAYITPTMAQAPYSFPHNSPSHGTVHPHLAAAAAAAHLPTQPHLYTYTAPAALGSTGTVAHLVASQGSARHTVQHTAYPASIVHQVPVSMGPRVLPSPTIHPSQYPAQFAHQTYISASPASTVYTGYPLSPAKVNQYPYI
Experiment [19] shares this target. To be noted: at 10 µM.
Experiment [20] deals with Homeodomain-interacting protein kinase 3 (Homo sapiens) (UniProt Q9H422). To be noted: at 1 µM.
Chain of Homeodomain-interacting protein kinase 3 (Homo sapiens) (Q9H422 whole entry, looked up): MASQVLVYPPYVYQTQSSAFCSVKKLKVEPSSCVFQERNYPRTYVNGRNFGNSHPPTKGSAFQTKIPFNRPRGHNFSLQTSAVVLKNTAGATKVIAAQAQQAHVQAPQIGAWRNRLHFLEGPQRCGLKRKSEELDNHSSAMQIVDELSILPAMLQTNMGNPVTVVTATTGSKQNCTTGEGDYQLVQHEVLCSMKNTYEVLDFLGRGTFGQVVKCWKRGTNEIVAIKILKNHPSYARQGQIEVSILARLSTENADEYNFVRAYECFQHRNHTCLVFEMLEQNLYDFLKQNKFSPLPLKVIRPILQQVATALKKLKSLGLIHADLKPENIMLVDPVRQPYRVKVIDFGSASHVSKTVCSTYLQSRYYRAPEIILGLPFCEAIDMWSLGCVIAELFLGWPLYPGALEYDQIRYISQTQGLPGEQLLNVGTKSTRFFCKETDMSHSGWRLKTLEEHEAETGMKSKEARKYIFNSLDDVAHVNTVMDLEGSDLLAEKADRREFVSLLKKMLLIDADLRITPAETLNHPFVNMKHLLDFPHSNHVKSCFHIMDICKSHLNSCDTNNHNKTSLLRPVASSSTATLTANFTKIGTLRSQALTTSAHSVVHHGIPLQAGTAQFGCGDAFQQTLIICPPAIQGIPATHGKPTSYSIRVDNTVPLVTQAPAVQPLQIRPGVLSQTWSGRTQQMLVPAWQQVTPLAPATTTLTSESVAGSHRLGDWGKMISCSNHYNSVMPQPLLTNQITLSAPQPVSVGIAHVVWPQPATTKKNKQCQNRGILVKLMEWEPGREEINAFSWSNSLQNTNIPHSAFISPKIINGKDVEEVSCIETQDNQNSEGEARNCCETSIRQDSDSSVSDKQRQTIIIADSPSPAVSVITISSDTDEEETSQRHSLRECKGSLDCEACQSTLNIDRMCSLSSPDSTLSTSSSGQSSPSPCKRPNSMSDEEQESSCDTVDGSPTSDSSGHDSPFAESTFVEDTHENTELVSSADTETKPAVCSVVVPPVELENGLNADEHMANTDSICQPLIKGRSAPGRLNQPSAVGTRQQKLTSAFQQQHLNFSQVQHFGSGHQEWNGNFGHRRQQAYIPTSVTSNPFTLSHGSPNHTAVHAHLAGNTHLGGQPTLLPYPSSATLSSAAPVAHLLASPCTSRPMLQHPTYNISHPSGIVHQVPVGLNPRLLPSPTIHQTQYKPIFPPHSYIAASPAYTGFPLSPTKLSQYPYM

Chain of Glycogen synthase kinase-3 beta (Homo sapiens) (P49841 whole entry, looked up): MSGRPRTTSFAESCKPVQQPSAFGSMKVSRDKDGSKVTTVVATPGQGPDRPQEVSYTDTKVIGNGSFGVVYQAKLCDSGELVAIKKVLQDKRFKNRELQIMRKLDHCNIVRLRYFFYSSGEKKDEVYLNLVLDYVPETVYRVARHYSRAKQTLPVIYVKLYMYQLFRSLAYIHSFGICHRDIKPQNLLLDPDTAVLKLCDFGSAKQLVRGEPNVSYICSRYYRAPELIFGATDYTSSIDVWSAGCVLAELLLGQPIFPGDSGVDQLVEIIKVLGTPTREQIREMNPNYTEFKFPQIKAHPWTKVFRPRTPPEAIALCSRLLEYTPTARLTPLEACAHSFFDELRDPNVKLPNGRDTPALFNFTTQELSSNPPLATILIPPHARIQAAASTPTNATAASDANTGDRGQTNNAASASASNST
Chain of Macrophage colony-stimulating factor 1 receptor (Homo sapiens) (P07333 whole entry): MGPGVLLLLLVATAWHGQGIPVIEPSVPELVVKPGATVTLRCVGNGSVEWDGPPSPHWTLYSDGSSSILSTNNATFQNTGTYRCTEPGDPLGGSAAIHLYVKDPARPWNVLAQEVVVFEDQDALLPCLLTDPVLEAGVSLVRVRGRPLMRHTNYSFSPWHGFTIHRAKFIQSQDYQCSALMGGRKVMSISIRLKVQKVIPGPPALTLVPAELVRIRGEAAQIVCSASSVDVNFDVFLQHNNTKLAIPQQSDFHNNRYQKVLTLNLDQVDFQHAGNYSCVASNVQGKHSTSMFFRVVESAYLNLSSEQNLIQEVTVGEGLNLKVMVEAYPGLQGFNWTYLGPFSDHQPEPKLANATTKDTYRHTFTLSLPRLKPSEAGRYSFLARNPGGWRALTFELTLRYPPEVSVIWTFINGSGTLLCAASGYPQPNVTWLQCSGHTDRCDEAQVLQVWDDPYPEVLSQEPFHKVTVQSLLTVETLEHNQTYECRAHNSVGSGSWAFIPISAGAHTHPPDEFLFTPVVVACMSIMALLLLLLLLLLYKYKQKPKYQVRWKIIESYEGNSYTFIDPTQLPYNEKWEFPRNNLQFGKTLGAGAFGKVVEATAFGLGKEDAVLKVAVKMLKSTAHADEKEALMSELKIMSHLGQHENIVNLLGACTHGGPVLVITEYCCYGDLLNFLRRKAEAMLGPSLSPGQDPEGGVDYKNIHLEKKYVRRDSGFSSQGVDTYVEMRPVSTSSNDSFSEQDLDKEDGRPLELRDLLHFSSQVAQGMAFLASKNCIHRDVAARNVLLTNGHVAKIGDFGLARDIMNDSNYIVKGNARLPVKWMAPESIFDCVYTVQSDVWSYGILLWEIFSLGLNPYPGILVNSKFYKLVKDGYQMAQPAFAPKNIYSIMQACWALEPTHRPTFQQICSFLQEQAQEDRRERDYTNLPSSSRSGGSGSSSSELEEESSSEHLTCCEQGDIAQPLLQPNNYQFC

For the compound `CNc1cc2c(Nc3cccc(Br)c3)ncnc2cn1`, the residual activity in experiment [1] was determined as 38%; in [2], 88%; in [3], 59%; in experiment [4], 57%; in [5], 16%; in [6] it was 81%. The residual activity in experiment [7] turned out to be 34%; in experiment [8] it was 100%; in [9], 90%; in [10] it was 93%; in experiment [11], 81%; in experiment [12] it was 123%. Further, the residual activity worked out at 91% in experiment [13]; 106% in experiment [14]; 117% in [15]; 103% in experiment [16]; 101% in [17]; 108% in experiment [18]. The residual activity in experiment [19] worked out at 97%; in experiment [20] it was 100%.
In the case of `CC[n+]1c(/C=C/N(C)c2ccccc2)n(-c2ccccc2)c2ccc(-c3nc4ccccc4s3)cc21`, the residual activity worked out at 52% in experiment [1]; 93% in experiment [2]; 71% in experiment [3]; 101% in experiment [4]; 60% in experiment [5]; 103% in experiment [6]. Also, the residual activity in experiment [7] was determined as 73%; in [8], 91%; in experiment [9], 93%; in experiment [10], 112%; in experiment [11] it was 97%; in experiment [12], 122%. The residual activity was 109% in [14]; 116% in experiment [15]; 102% in experiment [16]; 93% in experiment [17]; 95% in [18]; 77% in experiment [19]. Also, in experiment [20], the residual activity amounted to 99%.
As for `Cc1cccc(-c2[nH]c(C(C)(C)C)nc2-c2ccc3c(c2)OCO3)n1`, the residual activity in [1] worked out at 90%; in experiment [4] it was 105%; in [5], 93%; in experiment [6], 96%; in experiment [7], 83%; in [8] it was 103%. Moreover, the residual activity turned out to be 87% in [9]; 97% in experiment [10]; 97% in experiment [11]; 104% in experiment [14]; 93% in [15]; 93% in [16]. For the same compound, the residual activity in experiment [17] came out at 102%; in experiment [18] it was 97%; in [19], 96%.
For the compound `NC(=O)c1ccc2[nH]c(-c3ccc(Oc4ccc(Cl)cc4)cc3)nc2c1`, the residual activity was 22% in experiment [1]; 84% in [2]; 59% in [3]; 78% in [4]; 86% in [5]; 44% in experiment [6]. Besides, the residual activity in experiment [7] came to 10%; in [8], 88%; in experiment [9], 80%; in experiment [10], 89%; in experiment [11], 77%; in experiment [12] it was 101%. Moreover, the residual activity in experiment [13] came out at 86%; in [14] it was 105%; in experiment [15] it was 130%; in experiment [16], 104%; in experiment [17] it was 96%; in experiment [18], 98%. Also, the residual activity in experiment [19] was found to be 100%; in experiment [20], 92%.
Take `N#CCCc1ccc2c(c1)-c1[nH]c3ccc([N+](=O)[O-])cc3c1CC(=O)N2`: the residual activity was found to be 2% in [1]; 24% in [2]; 19% in experiment [3]; 17% in experiment [4]; 1% in experiment [5]; 2% in experiment [6]. Also, the residual activity in experiment [7] is 2%; in experiment [12] it was 1%; in experiment [13], 0%; in experiment [14], -3%; in experiment [15], 0%; in experiment [18] it was 64%. The residual activity in experiment [19] came to 24%.
For `Oc1ccc(-c2nc(-c3ccc(F)cc3)c(-c3ccncc3)[nH]2)cc1`, the residual activity is 29% in experiment [1]; 79% in experiment [2]; 58% in [3]; 83% in experiment [4]; 27% in experiment [5]; 106% in experiment [6]. Moreover, the residual activity is 87% in [7]; 100% in experiment [8]; 97% in experiment [9]; 121% in experiment [10]; 96% in experiment [11]; 95% in experiment [12]. Moreover, the residual activity in [13] turned out to be 42%; in [14] it was 88%; in [15] it was 28%; in experiment [16], 103%; in [17], 96%; in [18], 99%. The residual activity was 95% in experiment [19] and 106% in [20].
Take `CCN(CC)C(=O)c1ccc(Nc2nc(OCC3CCCCC3)c3nc[nH]c3n2)cc1`: the residual activity is 0% in [1]; 1% in experiment [2]; 2% in [3]; 35% in experiment [4]; 5% in [5]; 33% in experiment [6]. In addition, the residual activity amounted to 3% in [7]; 97% in experiment [10]; 78% in experiment [11]; 72% in experiment [12]; 15% in [13]; 75% in experiment [14]. In addition, the residual activity in [15] worked out at 26%; in [19], 28%; in experiment [20], 99%.
